# Screening data from PubChem.
# Luciferase inh – Photinus pyralis luciferase inhibition; P08659; purified P. pyralis luciferase, luminescence, biochemical; Potency, µM (highest dose often 115 µM), most hits filed as inhibitors; 2.5% of 76,000 active; AID 1347043; active = well fitted curve in the direction sought with a large enough effect; inconclusive = small, poorly fitted or top-dose-only effect, or another doubt; inactive = no such curve, though single readings can be large; an effect the other way counts as inactive or inconclusive; also: % is scaled to controls: 0 for no effect and ±100 for the full control effect; nearly all actives have a fitted effect of over 65% in size
# Target sequence (P08659 whole entry, looked up): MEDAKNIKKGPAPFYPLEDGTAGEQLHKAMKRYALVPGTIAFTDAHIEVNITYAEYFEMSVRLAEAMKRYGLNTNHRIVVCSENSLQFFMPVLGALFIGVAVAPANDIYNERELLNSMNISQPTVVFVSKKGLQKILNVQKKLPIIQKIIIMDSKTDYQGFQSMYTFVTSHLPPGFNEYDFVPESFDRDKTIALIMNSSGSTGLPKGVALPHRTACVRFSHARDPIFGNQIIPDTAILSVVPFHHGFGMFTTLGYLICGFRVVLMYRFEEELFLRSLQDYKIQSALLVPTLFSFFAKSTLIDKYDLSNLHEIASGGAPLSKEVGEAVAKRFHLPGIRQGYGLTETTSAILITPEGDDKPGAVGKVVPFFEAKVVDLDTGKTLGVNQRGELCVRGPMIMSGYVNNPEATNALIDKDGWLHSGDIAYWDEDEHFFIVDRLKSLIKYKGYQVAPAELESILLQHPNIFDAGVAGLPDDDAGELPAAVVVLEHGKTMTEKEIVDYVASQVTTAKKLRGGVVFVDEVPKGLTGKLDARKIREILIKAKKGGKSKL
#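 FLuc 10nM, D-luciferin 10uM, ATP 10uM, Mg acetate 10mM, Tris acetate pH 7.5, Tween/BSA; cpd qHTS; enzyme added last; CCD luminescence.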
# HEK cytotox – kills HEK 293 cells | HEK 293 viability, ATP luminescence (CellTiter-Glo), 48-72 h | Potency, µM (top dose mostly 115 µM), inactives show at the top dose activity change, negative = cytotoxicity, actives largely listed as inhibitors | 6.6% of 94,000 active; active = well fitted curve in the direction sought with a large enough effect; inconclusive = small, poorly fitted or top-dose-only effect, or another doubt; inactive = no such curve, though single readings can be large; an effect the other way counts as inactive or inconclusive; also: % is scaled to controls: 0 for no effect and ±100 for the full control effect; nearly all actives have a fitted effect of over 60% in size
#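 Cells seeded first (HEK 293, 250 cells/well), then compound added by pintool. Incubation ran 48 or 72 hr at 37 degree Celsius. CellTiter-Glo was added and luminescence imaged after 10 min at room temperature.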
# 3T3 cytotox – NIH 3T3 cell cytotoxicity | AID 1345082 | NIH 3T3 viability, CellTiter-Glo ATP luminescence, 48-72 h | 4.3% of 94,000 active | Potency, µM (top dose mostly 96.7 µM), for the others: top-dose activity change, negative = cytotoxicity, most hits filed as inhibitors; active = well fitted curve in the direction sought with a large enough effect; inconclusive = small, poorly fitted or top-dose-only effect, or another doubt; inactive = no such curve, though single readings can be large; an effect the other way counts as inactive or inconclusive; also: % is scaled to controls: 0 for no effect and ±100 for the full control effect; nearly all actives have a fitted effect of over 55% in size
#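 First NIH 3T3 cells are plated at 400 cells/well; next compound is pinned in; then plates incubate 48 or 72 hr at 37 °C; finally CellTiter-Glo is added and luminescence read after 10 min.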
# hNpr1 antagonist – antagonists of human natriuretic peptide receptor Npr1 | P16066 | Potency, µM (titrated, usually from 46.3 µM), for the others: at the top dose activity change, negative = inhibition, actives largely listed as inhibitors | HEK293 hNpr1 GloSensor cGMP, ANP-stimulated luminescence | 1.6% of 76,000 active; also: % is scaled to controls: 0 for no effect and ±100 for the full control effect; nearly all actives have a fitted effect of over 60% in size
#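 Compound pre-incubated 30 min at room temperature on GloSensor-loaded HEK293 cells stably carrying hNpr1 and the pGS-40F cGMP biosensor. Stimulation uses hNppA at 0.1 nM final; luminescence is taken at baseline and 20 min post-agonist.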
# Npr1 antag conf – confirmation of human Npr1 natriuretic peptide receptor antagonists | HEK293 hNpr1 cGMP GloSensor luminescence, ANP-stimulated | Potency, µM (series often up to 57.6 µM), for the others: at the top dose activity change, negative = inhibition, most hits filed as inhibitors | 76% of 1,400 active | shares compounds with hNpr1 antagonist; also: nearly all actives have a fitted effect of over 70% in size
# Npr2 selectivity – selectivity test of Npr1 antagonists against human Npr2; shares compounds with hNpr1 antagonist; AID 1347046; HEK293 hNpr2 GloSensor cGMP luminescence, CNP-stimulated; 67% of 1,400 active; Potency, µM (series often up to 57.6 µM), for inactives: at the top dose activity change, negative = inhibition, usual class: inhibitors; also: nearly all actives have a fitted effect of over 70% in size
# FLuc inh counter – counter-screen for Npr1 antagonists: firefly luciferase inhibitors; purified FLuc enzyme, luminescence, Km substrate; shares compounds with hNpr1 antagonist; Potency, µM (highest dose often 57.6 µM), inactives show top-dose activity change, negative = inhibition, hits mostly inhibitors; 0.7% of 1,400 active; active = well fitted curve in the direction sought with a large enough effect; inconclusive = small, poorly fitted or top-dose-only effect, or another doubt; inactive = no such curve, though single readings can be large; an effect the other way counts as inactive or inconclusive; also: 0% is about no effect
# GloSensor cGMP – counter-screen for Npr1 antagonists: GloSensor control cell line; shares compounds with hNpr1 antagonist; HEK293 GloSensor cGMP, SNP-stimulated, luminescence; Potency, µM (series often up to 57.6 µM), without a hit: at the highest dose activity change, negative = inhibition, actives largely listed as inhibitors; 69% of 1,400 active; AID 1347051; also: % is scaled to controls: 0 for no effect and ±100 for the full control effect; nearly all actives have a fitted effect of over 70% in size
# Starred values were filed as active, the others as inactive; i = inactive; ? = inconclusive; nt = no result given; [ ] = remark or other dose. The list is not random: actives were taken first. Their share in the collection is about 11%. Unless noted, calls follow the shape of the full dose curve. Potency is read from the fitted curve at half-maximal effect.
SMILES,Luciferase inh,HEK cytotox,3T3 cytotox,hNpr1 antagonist,Npr1 antag conf,Npr2 selectivity,FLuc inh counter,GloSensor cGMP
CC(=O)Nc1ccc(NC(=O)c2cc3c(n2C)CCN(Cc2ccccc2)C3)cc1,i,-13.5%,-22.7%,0.7%,nt,nt,nt,nt
O=C(NC1CCCN(c2cc(-c3ccc(F)cc3)[nH]n2)C1)c1ccc(C(F)(F)F)cc1 (stereo not drawn),i,?,-16.7%,-6.6%,nt,nt,nt,nt
CC(C)c1ccc(CN2CCc3ncc(C(=O)NCc4ccccc4)n3CC2)cc1,i,28.2µM*,?,28.2µM*,25µM*,31.4µM*,-2.1%[86.2 µM],22.2µM*
COc1cccc(CNc2ncnc3c2CN(C2CCCNCC2)C(=O)CN3C)c1 (stereo not drawn),nt,-3.0%,i,nt,nt,nt,nt,nt
O=C(NCCc1ccccc1F)c1ccc2oc(-c3ccnc(Cl)c3)nc2c1,nt,-5.9%,-21.6%,nt,nt,nt,nt,nt
C[S+](=O)([O-])c1ccc(-c2cc(C(=O)NCCc3ccc(Cl)cc3)nn3cccc23)cc1,nt,?,22.4µM*,nt,?,?,15.3µM*,?
CC(C(=O)NC1CC1)N1C(=O)COc2ccc(C(=O)COc3cccc(Cl)c3)cc21 (stereo not drawn),i,?,?,-15.8%,nt,nt,nt,nt
Cc1ccc(-c2cn3c(n2)CO[C@@H](CNC(=O)c2ccccc2)C3)cc1,?,?,-8.9%[138 µM],0.9%[70.6 µM],nt,nt,nt,nt
FC(F)(F)c1cccc2c(N3CCOC(C(F)(F)F)C3)ccnc12 (stereo not drawn),i,?,-45.8%,10µM*,24.3µM*,?,4.5%,19.3µM*
COCC(=O)NCCNC(=O)c1cccc(-c2ccsc2)c1,nt,-16.2%[172 µM],-27.7%[138 µM],nt,nt,nt,nt,nt
Cc1cc(=O)n(CC(=O)NCCCc2ccccc2)c(N2CCc3ccccc3C2)n1,i,44.7µM*,?,?,?,?,0.0%,-24.1%
Cc1ccc(OCC(=O)N2CCC(Cc3nc(-c4ccccc4)no3)CC2)cc1,i,39.8µM*,?,12.6µM*,15.3µM*,15.3µM*,26.1%,12.2µM*
COc1ccc(OCC(=O)N2CCC(Cc3nc(-c4ccc(OC)cc4)no3)CC2)cc1,i,12.6µM*,14.1µM*,10µM*,10.9µM*,13.7µM*,-1.7%,12.2µM*
COc1ccc(CN2C[C@H]3CN(Cc4cccnc4)CCN3C2=O)cc1,i,1.9%[172 µM],0.3%[138 µM],1.2%[70.6 µM],nt,nt,nt,nt
CC1(C)[C@H](Cc2cc(COC(=O)c3cccs3)on2)C[C@@H]1NC(=O)c1cccs1,i,?,?,25.1µM*,35.3µM*,35.3µM*,1.1%[86.2 µM],39.6µM*
CCOc1ccc(NC(=O)c2cc3c(s2)CN(C2CCCC2)C3)cc1,i,?,?,-19.6%,nt,nt,nt,nt
Cn1ccc2c(C(=O)NCc3cccnc3)nc(Nc3ccccc3)cc21,i,63.1µM*,?,?,35.3µM*,35.3µM*,-24.3%[86.2 µM],31.4µM*
COc1ccc(C(=O)NC2CCCN(c3cc(-c4ccc(Cl)cc4)[nH]n3)C2)c(C)c1 (stereo not drawn),i,-29.3%,-28.2%,?,?,?,-2.0%,?
O=C1CC2(CCN(C(=O)C3CCCN(C(=O)C4CC4)C3)CC2)Oc2ccccc2N1 (stereo not drawn),nt,-3.0%,-15.2%,nt,nt,nt,nt,nt
O=C(c1nnn2c1COC(c1ccc(Cl)cc1)C2)N1CCN(C(=O)c2c(F)cccc2F)CC1 (stereo not drawn),i,?,?,?,?,?,-0.1%,?
C=CCN1CCN(C(=O)CCC[C@H]2NC[C@@H]3C[C@H]2CN(Cc2ccccc2)C3)CC1,i,-7.9%,i,0.0%,nt,nt,nt,nt
C=CCn1cc2c3c(cccc31)[C@H](CC(C)C)N[C@H](C(=O)NCc1ccc(F)cc1)C2,i,?,?,-19.4%[70.6 µM],nt,nt,nt,nt
Cc1cc(=O)n(CC(=O)Nc2ccc(C)c(F)c2)c(N2CCc3ccccc3C2)n1,i,8.91µM*,?,15.8µM*,-16.6%,-26.3%,0.5%,-20.3%
COc1cccc(C(=O)N2CCCC3(CN[S+](=O)([O-])c4cnccc4N3)C2)c1 (stereo not drawn),nt,4.2%,-14.0%,nt,nt,nt,nt,nt
O=C(c1cc(Cl)ccc1F)N1CCC(Cc2nc(-c3ccc(F)cc3)no2)CC1,i,?,?,3.16µM*,4.32µM*,5.44µM*,3.6%,4.32µM*
SMILES,Luciferase inh,HEK cytotox,3T3 cytotox,hNpr1 antagonist,Npr1 antag conf,Npr2 selectivity,FLuc inh counter,GloSensor cGMP
COc1ccc(-c2cc(C(=O)NCCc3ccc(Cl)cc3)c3cnn(C)c3n2)cc1,nt,-6.7%,-12.4%,nt,nt,nt,nt,nt
CC(C)NC(=O)N1C2CCC1CN(c1ccc(C(F)(F)F)cc1)C2,nt,?,?,nt,21.5µM*,19.1µM*,0.3%,15.2µM*
COc1cc(F)cc(-c2cnc3[nH]cc(CC(=O)NCc4cccnc4)c3c2)c1,i,?,?,28.2µM*,31.4µM*,31.4µM*,?,31.4µM*
COc1cccc(CN2CCc3c(cc(C(=O)NCc4ccccn4)n3C)C2)c1,i,?,?,1.9%,nt,nt,nt,nt
COCc1cc(N2CCC(c3cccc(OC)c3OC)C2)ncn1 (stereo not drawn),i,?,?,3.16µM*,3.06µM*,4.85µM*,-1.9%,3.06µM*
CC(C)NC(=O)c1cn2cc(-c3ccc(C(F)(F)F)cc3)sc2n1,nt,-33.8%,-29.9%,nt,nt,nt,nt,nt
CC1=C[C@@H](CN2CCN(c3cnccn3)CC2)[C@H](C(C)C)C[C@H]1Cc1nnc(-c2ccc([N+](=O)[O-])cc2)o1,i,?,?,1.0%,nt,nt,nt,nt
COc1ccc(Cn2c(=O)c(C(=O)N3CCC(C#N)CC3)nc3cccnc32)cc1,nt,-15.5%,-26.3%,nt,nt,nt,nt,nt
COc1ccc(C(=O)N2CCN(C(=O)c3nnn4c3COC(c3ccc(Cl)cc3)C4)CC2)cc1F (stereo not drawn),i,?,-31.3%,?,24.3µM*,27.3µM*,1.2%,21.7µM*
FC(F)(F)C1CN(c2ccnc3ccc(Cl)cc23)CCO1 (stereo not drawn),i,39.8µM*,?,11.2µM*,21.7µM*,21.7µM*,0.4%,21.7µM*
